Assay outcomes as filed in PubChem BioAssay.
HP1b binding inh: HP1-beta chromodomain-methylated histone interaction inhibition; AID 540317; AlphaScreen HP1-beta / biotin-H3K9me3 peptide binding; Potency, µM (top dose mostly 114 µM), actives largely listed as inhibitors; P83916; 390,000 tested, 0.56% active; note: nearly all actives have a fitted effect of over 70% in size
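Compound inhibition of the preformed complex between 50 nM HP1-beta and 50 nM biotinylated H3K9me3 peptide was read by AlphaScreen. Buffer was PBS pH 7.4 with 0.01% Tween-20. Incubations ran 30 min at room temperature, with 10 ug/mL donor/acceptor beads.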
BAZ2B inh: BAZ2B (human) inhibition | 360,000 tested, 4.4% active | AlphaScreen BAZ2B-H3K14Ac peptide displacement | Potency, µM (titrated, usually from 114 µM), most hits filed as inhibitors | AID 504333 | Q9UIF8; note: nearly all actives have a fitted effect of over 60% in size
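In this displacement format the biotinylated H3(5-23) peptide acetylated at Lys14 serves as ligand at 50 nM, with BAZ2B at 50 nM in PBS pH 7.4 containing 0.01% Tween-20. Donor and acceptor beads are 10 ug/mL final.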
G9a block: inhibitors of human histone lysine methyltransferase G9a | Potency, µM (top dose mostly 102 µM), usual class: inhibitors | G9a H3K9 monomethylation, AlphaScreen, 2 h | 350,000 tested, 8.8% active | Q96KQ7 | AID 504332; note: nearly all actives have a fitted effect of over 75% in size
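Readings reflect AlphaScreen signal from monomethyl-H3K9 antibody detection. HMT at 20 nM; substrate b-H3K9 500 nM; cofactor SAM 20 uM; 2 h RT reaction; compounds tested as titrations in qHTS with 15 min preincubation.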
PLK1 PBD block: PLK1 (human) polo-box domain binding inhibition; Plk1 PBD binding of FITC phosphopeptide, fluorescence polarization; 360,000 tested, 2.8% active; P53350; Potency, µM, usual class: inhibitors; note: series mostly up to about 57 µM; nearly all actives have a fitted effect of over 65% in size
JMJD2A Tudor: JMJD2A Tudor domain (human) inhibition. O75164. AlphaScreen JMJD2A-Tudor / H3K4me3 peptide binding. Potency, µM (titrated, usually from 114 µM), usual class: inhibitors. 390,000 tested, 4.4% active; note: nearly all actives have a fitted effect of over 50% in size
Target sequence (O75164 whole entry, looked up, the tested form may be a part): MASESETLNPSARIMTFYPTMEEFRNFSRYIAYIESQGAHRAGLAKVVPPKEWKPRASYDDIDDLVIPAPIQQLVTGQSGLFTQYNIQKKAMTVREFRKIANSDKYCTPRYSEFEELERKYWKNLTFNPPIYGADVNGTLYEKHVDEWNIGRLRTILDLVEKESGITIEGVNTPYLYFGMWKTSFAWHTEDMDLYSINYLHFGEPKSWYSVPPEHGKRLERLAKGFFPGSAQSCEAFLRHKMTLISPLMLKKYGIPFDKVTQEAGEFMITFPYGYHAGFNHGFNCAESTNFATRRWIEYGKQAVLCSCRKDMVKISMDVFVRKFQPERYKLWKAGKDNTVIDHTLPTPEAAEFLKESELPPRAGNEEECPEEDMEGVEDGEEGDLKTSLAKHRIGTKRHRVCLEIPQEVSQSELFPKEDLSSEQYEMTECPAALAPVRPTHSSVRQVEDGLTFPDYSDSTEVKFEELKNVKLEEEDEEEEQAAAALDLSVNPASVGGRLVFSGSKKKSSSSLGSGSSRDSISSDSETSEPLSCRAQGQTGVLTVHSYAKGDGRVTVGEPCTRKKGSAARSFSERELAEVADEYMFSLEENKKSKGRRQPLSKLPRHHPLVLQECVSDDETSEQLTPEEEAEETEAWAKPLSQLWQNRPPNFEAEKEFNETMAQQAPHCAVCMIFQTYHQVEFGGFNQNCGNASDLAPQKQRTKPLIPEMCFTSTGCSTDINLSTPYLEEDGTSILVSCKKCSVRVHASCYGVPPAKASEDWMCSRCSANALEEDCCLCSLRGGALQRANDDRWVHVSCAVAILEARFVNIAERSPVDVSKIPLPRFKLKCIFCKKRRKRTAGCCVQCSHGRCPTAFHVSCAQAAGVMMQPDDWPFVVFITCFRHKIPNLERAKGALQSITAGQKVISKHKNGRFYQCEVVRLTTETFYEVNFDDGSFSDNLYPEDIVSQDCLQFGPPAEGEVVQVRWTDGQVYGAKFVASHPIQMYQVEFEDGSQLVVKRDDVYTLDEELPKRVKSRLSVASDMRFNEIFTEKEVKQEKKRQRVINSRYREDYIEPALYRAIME
12-LOX inh: inhibitors of human 12S-lipoxygenase ALOX12; P18054; purified 12hLO, xylenol orange hydroperoxide absorbance; Potency, µM (titrated, usually from 108 µM), usual class: inhibitors; 580,000 tested, 1.1% active
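Purified human 12hLO at 150 nM in 25 mM Hepes, 0.01% Triton X-100, pH 7.0, preincubated 15 min at room temperature with compound. Reaction started with 40 uM arachidonic acid, 30 min at room temperature. Hydroperoxide measured by Fe-xylenol orange, 573/405 nm absorbance ratio.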
Large screens that a line does not name were inactive; ! = a repeat was not active. A selection: hits, their analogues and other compounds. The true share with any hit is near 9%. Calls come from the whole dose curve; as a rule, active = well fitted curve in the direction sought with a large enough effect; inconclusive = small, poorly fitted or top-dose-only effect, or another doubt; inactive = no such curve, though single readings can be large; an effect the other way counts as inactive or inconclusive.

C=CCNC(=S)NCc1ccc(CNC(=S)NCC=C)cc1	none
O=C(O)CC1(CC(=O)O)Nc2ccccc2SC1=O	none (no result: BAZ2B inh, G9a block)
CN(C)S(=O)(=O)c1ccc(NC(=O)COC(=O)c2ccccn2)cc1	BAZ2B inh inconclusive, G9a block 50.1µM, JMJD2A Tudor inconclusive
O=C(Nc1ccc(-c2ccc(Cl)cc2)cc1)c1ccncc1	12-LOX inh 7.1µM (no result: HP1b binding inh, BAZ2B inh, G9a block, PLK1 PBD block, JMJD2A Tudor)
Cc1ccc(CNC(=O)Cc2ccc(-n3c(=O)[nH]c4ccsc4c3=O)cc2)cc1	none
Cc1ccc(C)n1/N=C1/NC(=O)CS1	PLK1 PBD block inconclusive, JMJD2A Tudor 79µM
COc1ccc(C[C@H](NC(=O)[C@@]2(O)C[C@@H](O)[C@H](O)[C@@H](NC(=O)Nc3ccc(C)cc3)C2)C(N)=O)cc1	none (no result: HP1b binding inh, BAZ2B inh, G9a block, PLK1 PBD block, JMJD2A Tudor)
COc1ccc2[nH]c(=O)c(CNc3ccccc3C)cc2c1	G9a block 10µM, PLK1 PBD block inconclusive, 12-LOX inh inconclusive
COC(=O)Nc1ccc(S(=O)(=O)N2CCN(C)CC2)cc1	G9a block inconclusive, JMJD2A Tudor 79µM
Cc1cc(O)c(C(C[N+](=O)[O-])c2ccc(Cl)cc2Cl)c(=O)o1 (stereo not given)	BAZ2B inh inconclusive, G9a block 4.5µM, PLK1 PBD block inconclusive (no result: 12-LOX inh)
O=C(O)CC1CC(c2ccccc2)=NO1 (stereo not given)	none (no result: HP1b binding inh, BAZ2B inh, PLK1 PBD block, JMJD2A Tudor, 12-LOX inh)
Cc1ccc(N(C(C)C(=O)Nc2ccccc2C(=O)N2CCOCC2)S(C)(=O)=O)cc1C (stereo not given)	none
COc1ccccc1CNCc1ccc(OC)c2ccccc12	PLK1 PBD block inconclusive, JMJD2A Tudor 18µM, 12-LOX inh inconclusive (no result: BAZ2B inh, G9a block)
CCOc1ccc(N(CC(=O)N/N=C/c2cc([N+](=O)[O-])ccc2Cl)S(C)(=O)=O)cc1	JMJD2A Tudor inconclusive
Cc1ccc(Cn2c(CN3CCN(C(=O)c4ccco4)CC3)nc3c2c(=O)n(C)c(=O)n3C)cc1	G9a block 50µM
CCOc1cc(CNn2cn[nH]c2=S)cc(Cl)c1OCc1ccccc1F	G9a block 7.9µM, JMJD2A Tudor inconclusive, 12-LOX inh inconclusive
COc1ccccc1NC(=O)C(C)OC(=O)C(C)SCC(=O)Nc1ccc(C)cc1 (stereo not given)	G9a block 35.5µM, 12-LOX inh inconclusive
O=c1ccn([C@@H]2O[C@H](COP(=O)(O)OP(=O)(O)O)[C@@H](O)[C@H]2O)c(=O)[nH]1	12-LOX inh inconclusive (no result: HP1b binding inh, BAZ2B inh, PLK1 PBD block, JMJD2A Tudor)
O=C(N/N=C\c1ccc(Cl)s1)c1cccs1	none
Cc1nc(C(=O)N2CCc3c([nH]c4ccccc34)C2c2ccccn2)cs1 (stereo not given)	none
O=c1cc(-c2cccc(F)c2)[nH]c2ccccc12	G9a block 32µM!
COc1cccc(OC)c1C(=O)OCC(=O)N(C)c1ccccc1	PLK1 PBD block 27µM, JMJD2A Tudor inconclusive
O=C(NC1CCN(c2cc(-c3cccs3)[nH]n2)CC1)c1cc(Cl)ccc1F	none (no result: HP1b binding inh, BAZ2B inh, G9a block, PLK1 PBD block, JMJD2A Tudor)
Cc1nc2nc(SCC(=O)c3cccc([N+](=O)[O-])c3)[nH]c2cc1Br	G9a block inconclusive
CCOc1ccccc1NC(=O)CSC1=NN2CCCC(=O)N=C2S1	G9a block 40µM
O=C(Nc1ccccc1-c1nnc(SCc2ccccc2)o1)c1ccccc1	none
COc1ccc(N2CCN(C(=O)c3ccc(C(C)(C)C)cc3)CC2)cc1	HP1b binding inh inconclusive, BAZ2B inh 44.7µM, G9a block inconclusive, JMJD2A Tudor 56.2µM, 12-LOX inh inconclusive
O=C(O)c1ccc(Nc2ncc([N+](=O)[O-])cc2[N+](=O)[O-])cc1	BAZ2B inh inconclusive, G9a block 44.7µM, 12-LOX inh inconclusive
CCOC(=O)c1sc2nc3c(SCC(=O)O)cc(C(=O)c4cc(F)ccc4O)cn3c(=O)c2c1C	HP1b binding inh inconclusive, BAZ2B inh 35µM, G9a block 79µM, PLK1 PBD block inconclusive, JMJD2A Tudor 40µM, 12-LOX inh inconclusive
COc1cccc2sc(N(CCN(C)C)C(=O)/C=C/c3cccs3)nc12	G9a block 16µM (no result: BAZ2B inh)
CCCc1nc2scc(-c3ccccc3)c2c(=O)n1N	none
Cn1cnc(Sc2ncnc3nc[nH]c23)c1[N+](=O)[O-]	HP1b binding inh inconclusive, BAZ2B inh inconclusive, PLK1 PBD block inconclusive, JMJD2A Tudor 6.3µM (no result: G9a block)
COc1ccc(NS(=O)(=O)c2cc(C(=O)N3CCCCCC3)ccc2C)cc1	none (no result: BAZ2B inh, G9a block)
O=C1CC(SC2=NCCS2)C(=O)N1c1ccc(Br)cc1 (stereo not given)	G9a block 44.7µM, 12-LOX inh inconclusive
CCOC(=O)c1[nH]c2cc(OC)c(OC)cc2c1N	G9a block 3.2µM, JMJD2A Tudor 56µM, 12-LOX inh inconclusive
C/C=C/C=C\C(=O)Nc1cccc(C2=NOC3(C2)C[C@@H](C(N)=O)N(C(=O)c2cc([N+](=O)[O-])cc([N+](=O)[O-])c2C)C3)c1 (stereo not given in full)	PLK1 PBD block 34µM, 12-LOX inh 16µM
COc1ccc(N2CCN(Cc3csc(C)c3-c3ccc(C)cc3)CC2)cc1	HP1b binding inh 35µM, BAZ2B inh 28µM, G9a block 11µM, JMJD2A Tudor 13µM, 12-LOX inh inconclusive
CCOCCCNC(=O)C(NC(=O)Cc1cccs1)c1ccc(C)cc1 (stereo not given)	none
Cn1c(N)cc(=O)[nH]c1=S	JMJD2A Tudor inconclusive (no result: BAZ2B inh, G9a block)
CCN(CC)c1ccc(NS(=O)(=O)c2cc3[nH]c(=O)c(=O)[nH]c3cc2C)c(C)c1	BAZ2B inh 50.1µM, G9a block 14.1µM, JMJD2A Tudor 44.7µM, 12-LOX inh 44.7µM (no result: PLK1 PBD block)
C#CCNC(=O)c1ccc(-n2ccc(C(F)(F)F)n2)cc1	none (no result: HP1b binding inh, BAZ2B inh, G9a block, PLK1 PBD block, JMJD2A Tudor)
COc1cccc(C2/C(=C(/O)c3cnn(-c4ccccc4)c3C)C(=O)C(=O)N2CCN(C)C)c1OC (stereo not given)	BAZ2B inh inconclusive, G9a block 14µM
COC(=O)CSc1nnc(-c2cccc(NC(=O)c3ccc(C)cc3)c2)n1C	none
O=C(c1ccc(N2CCOCC2)c([N+](=O)[O-])c1)N1CCCCC1	none
Cc1ccc(Sc2ccc(NC(=O)c3ccc(S(C)(=O)=O)cc3Cl)cc2)cc1	none
CCOC(=O)C1(CCOC)CCN(Cc2ccncc2)CC1	G9a block 50µM
COc1ccccc1C1CC(=O)NC(SCC(=O)Nc2ccc(F)cc2)=C1C#N (stereo not given)	none (no result: HP1b binding inh, BAZ2B inh, G9a block, PLK1 PBD block, JMJD2A Tudor)
CN(C)c1ccc(NC(=O)Cn2nnc3sc4c(c3c2=O)CCC(C(C)(C)C)C4)cc1 (stereo not given)	BAZ2B inh inconclusive, G9a block 4.47µM, JMJD2A Tudor inconclusive, 12-LOX inh inconclusive (no result: PLK1 PBD block)
O=C(O)/C(=C/c1ccc(Cl)c([N+](=O)[O-])c1)c1ccc(S(=O)(=O)N2CCCCC2)s1	PLK1 PBD block inconclusive, 12-LOX inh 25µM (no result: BAZ2B inh, G9a block)
COc1ccc(N2CCN(C(=O)c3cc4c(=O)n(Cc5cccs5)ccc4nc3C)CC2)cc1	BAZ2B inh 50µM, G9a block inconclusive, JMJD2A Tudor inconclusive (no result: PLK1 PBD block)
O=C(CSc1ccc(Cl)cc1)Nc1cccc(-c2nc3ccccc3[nH]2)c1	JMJD2A Tudor inconclusive
Cc1ccc(NC(=O)C2CCN(C(=O)c3ccc(Cl)cc3)CC2)nc1	12-LOX inh inconclusive
O=C1[O][Bi][O]c2ccccc21	G9a block 3.16µM (no result: HP1b binding inh, BAZ2B inh, PLK1 PBD block, JMJD2A Tudor, 12-LOX inh)
O=C1C(C=NCCCn2ccnc2)=C(O)c2ccccc21	none (no result: BAZ2B inh, G9a block)
O=C(NC1CC1)c1cccc(NC(=O)C2CCN(S(=O)(=O)c3cccc(C(F)(F)F)c3)CC2)c1	none (no result: BAZ2B inh, G9a block)
